Records with an inconclusive call do not appear. Calls of active or inactive are those of the source. Unless noted, calls come from the whole dose curve; as a rule, active = well fitted curve in the direction sought with a large enough effect in the repeat runs; inconclusive = weak or mixed curves; inactive = no such curve, though single readings can be large; an effect the other way counts as inactive or inconclusive.
Tests used:
[1] = qHTS assay to identify small molecule agonists of the hypoxia (HIF-1) signaling pathway (AID 1224846; active = well fitted activation curve with a large enough effect in the signal ratio in the repeat runs, not every such curve was filed as active; the % refers to the signal ratio)
How it was run: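 In ME-180 cells bearing an HRE-bla construct, 17 h treatment with DMSO-dissolved compounds at 37C was followed by CCF4-AM loading to quantify reporter induction.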

[2] = qHTS assay to identify small molecule agonists of H2AX - cell viability counter screen (AID 1224847; calls by dose curve; note: nearly all actives have a fitted effect of over 30% in size; note: potency is the fitted concentration of half-maximal effect)
How it was run: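 CHO-K1 cells plated overnight at 37C, then exposed 3 h at 37C to compounds at 15 concentrations (0.76% DMSO final). Viability by CellTiter-Glo luminescence after 30 min at room temperature.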

[3] = qHTS assay to identify small molecule antagonists of the estrogen related receptor (ERR) signaling pathway from Tox21 library (AID 1224848); note: nearly all actives have a fitted effect of over 50% in size; note: potency is the fitted concentration of half-maximal effect
How it was run: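 Quantitative high-throughput format: ERR reporter cells (2,000/well) pre-incubated 6 h, treated 18 h at 37 C with compounds in DMSO alongside positive and negative controls, then read by ONE-Glo luminescence.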

[4] = qHTS assay to identify small molecule agonists of the estrogen related receptor (ERR) signaling pathway from Tox21 library (AID 1224849; calls by dose curve; note: nearly all actives have a fitted effect of over 15% in size); details: ERR reporter cell line, ONE-Glo luciferase, 18 h; at 92.4 µM (top of the series) unless noted
How it was run: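 Reporter cells (ERR, NTP source) treated with Tox21 10K compounds 18 h, 37 C. Readout: ONE-Glo luminescence, 30 min RT.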

[5] = qHTS RealTime-Glo MT Cell Viability Assay in HEK293 cells - 32 hour (AID 1224868); note: nearly all actives have a fitted effect of over 50% in size; note: potency is the fitted concentration of half-maximal effect
How it was run: (§1)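 Reads taken at 0, 8, 16, 24, 32 and 40 h from the same wells. HEK293 cells (600/well) carried RealTime-Glo reagents from seeding, with compound added after a 5 h settle at 37 C.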

[6] = A CellTox Green Cytotoxicity Assay to monitor cytotoxicity in HEK293 cells - 0 hour (AID 1224869); note: nearly all actives have a fitted effect of over 50% in size
How it was run: (§2)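 Homogeneous no-lysis format: HEK293 cell suspension mixed with CellTox Green reagent, seeded, incubated 5 h at 37 C/5% CO2, then dosed by pintool with compound in DMSO.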

[7] = qHTS RealTime-Glo MT Cell Viability Assay in HepG2 cells - 40 hour (AID 1224870); note: nearly all actives have a fitted effect of over 50% in size; note: potency is the fitted concentration of half-maximal effect
How it was run: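 HepG2 cells (600/well) mixed with RealTime-Glo MT reagent, settled 5 h at 37 C/5% CO2 before compound addition. Nonlytic NanoLuc luminescence from viable-cell prosubstrate reduction read repeatedly during 40 h treatment at 37 C.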

[8] = A CellTox Green Cytotoxicity Assay to monitor cytotoxicity in HEK293 cells - 40 hour (AID 1224871); note: nearly all actives have a fitted effect of over 45% in size; note: potency is the fitted concentration of half-maximal effect
How it was run: as §2

[9] = qHTS RealTime-Glo MT Cell Viability Assay in HEK293 cells - 16 hour (AID 1224872); note: nearly all actives have a fitted effect of over 50% in size; note: potency is the fitted concentration of half-maximal effect
How it was run: as §1

[10] = qHTS RealTime-Glo MT Cell Viability Assay in HepG2 cells - 24 hour (AID 1224867); note: nearly all actives have a fitted effect of over 50% in size
How it was run: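 HepG2 suspension premixed with RealTime-Glo reagents is plated at 600 cells per well and left 5 h at 37 C/5% CO2. Compounds in DMSO then go in, and bioluminescence reflecting viable cell number is recorded over 40 h.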
% is set by controls: 0 for no effect and ±100 for the full control effect.

CCCCCCCC/C=C/CCCOC(C)=O
inactive: outcome [1] | Potency [2] | Potency [3] | activity change, positive = activation [4] 1.58% | Potency [5] | Potency [6] | Potency [7] | Potency [8] | Potency [9]

O=C1NCCN1CCN1CCC(c2cn(-c3ccc(F)cc3)c3ccc(Cl)cc23)CC1
active: Potency [2] 49.2 µM | Potency [3] 13.3 µM | Potency [5] 21.3 µM | Potency [7] 26.8 µM | Potency [8] 23.9 µM | Potency [9] 23.9 µM
inactive: outcome [1] | activity change, positive = activation [4] -56.2% [at 42.5 µM] | Potency [6]

CCCCOCC
inactive: outcome [1] | Potency [2] | Potency [3] | activity change, positive = activation [4] -0.464% | Potency [10] | Potency [6] | Potency [7] | Potency [8]

CCC(C)C(=O)OC (stereo not given)
inactive: outcome [1] | Potency [2] | Potency [3] | activity change, positive = activation [4] -4.99% | Potency [10] | Potency [5] | Potency [6] | Potency [8] | Potency [9]

O=c1cccc[nH]1
inactive: outcome [1] | Potency [2] | Potency [3] | activity change, positive = activation [4] 0.143% | Potency [5] | Potency [6] | Potency [7] | Potency [8] | Potency [9]

C#CC(O)CCC (stereo not given)
inactive: outcome [1] | Potency [2] | Potency [3] | activity change, positive = activation [4] 6.08% | Potency [5] | Potency [6] | Potency [7] | Potency [8] | Potency [9]

CC(=O)OC1CCCCC1
inactive: outcome [1] | Potency [2] | Potency [3] | activity change, positive = activation [4] 5.62% | Potency [10] | Potency [5] | Potency [6] | Potency [8] | Potency [9]

CCOCOCC
inactive: outcome [1] | Potency [2] | Potency [3] | activity change, positive = activation [4] 0.502% | Potency [5] | Potency [6] | Potency [7] | Potency [8] | Potency [9]

CC1CCCCN1CCCOC(=O)c1ccc(OC2CCCCC2)cc1 (stereo not given)
inactive: outcome [1] | Potency [2] | activity change, positive = activation [4] -35.8% [at 42.5 µM] | Potency [6]
active: Potency [3] 11.9 µM | Potency [5] 21.3 µM | Potency [9] 15.1 µM

COc1nccnc1CC(C)C
inactive: outcome [1] | Potency [2] | Potency [3] | activity change, positive = activation [4] 0.914% | Potency [10] | Potency [5] | Potency [6] | Potency [7] | Potency [8] | Potency [9]

Clc1cc(Cl)c(-c2c(Cl)c(Cl)cc(Cl)c2Cl)cc1Cl
inactive: outcome [1] | Potency [2] | Potency [3] | activity change, positive = activation [4] 21.1% [at 42.5 µM] | Potency [10] | Potency [6] | Potency [8] | Potency [9]

Cc1cccc(N(C)C)c1
inactive: outcome [1] | Potency [2] | Potency [3] | activity change, positive = activation [4] -0.051% | Potency [10] | Potency [5] | Potency [6] | Potency [7] | Potency [8] | Potency [9]

CC(C)(C)c1n[nH]c(=O)n(N)c1=O
inactive: outcome [1] | Potency [2] | Potency [3] | activity change, positive = activation [4] -7.06% | Potency [5] | Potency [6] | Potency [7] | Potency [8] | Potency [9]

CC1(C)COCN1
inactive: outcome [1] | Potency [2] | Potency [3] | activity change, positive = activation [4] 5.19% | Potency [10] | Potency [5] | Potency [9]

CCCCCCCCCC(=O)N(C)C
inactive: outcome [1] | Potency [2] | Potency [3] | activity change, positive = activation [4] 3.98% | Potency [10] | Potency [5] | Potency [6] | Potency [7] | Potency [9]

CCN(CC)c1cccc(C)c1
inactive: outcome [1] | Potency [2] | Potency [3] | activity change, positive = activation [4] 9.53% | Potency [10] | Potency [5] | Potency [6] | Potency [7] | Potency [8] | Potency [9]

CCOC(=O)CC(C)O (stereo not given)
inactive: outcome [1] | Potency [2] | Potency [3] | activity change, positive = activation [4] -9.04% | Potency [10] | Potency [5] | Potency [6] | Potency [7] | Potency [8] | Potency [9]

C(=C/c1ccccc1)/c1ccccc1
inactive: outcome [1] | Potency [2] | Potency [3] | activity change, positive = activation [4] 2.16% | Potency [10] | Potency [5] | Potency [6] | Potency [7] | Potency [9]

C[Si](C)(C)Cl
inactive: outcome [1] | Potency [2] | Potency [3] | activity change, positive = activation [4] 0.496% | Potency [10] | Potency [5] | Potency [6] | Potency [7] | Potency [8] | Potency [9]

C[C@]12CC[C@H]3C(=CCc4cc(O)ccc43)[C@@H]1CCC2=O
active: Potency [2] 101 µM | Potency [3] 61.1 µM | Potency [5] 49 µM
inactive: outcome [1] | activity change, positive = activation [4] -51.5% | Potency [6] | Potency [7] | Potency [8]

CS(C)(=O)=O
inactive: outcome [1] | Potency [2] | Potency [3] | Potency [10] | Potency [5] | Potency [7] | Potency [9]

CCCCCCCCCCCCCOP(=O)(O)O
inactive: outcome [1] | Potency [2] | Potency [3] | activity change, positive = activation [4] -2% | Potency [10] | Potency [5] | Potency [6] | Potency [7] | Potency [8] | Potency [9]

COC(=O)CC(C)CCC=C(C)C (stereo not given)
inactive: outcome [1] | Potency [2] | Potency [3] | activity change, positive = activation [4] 1.82% | Potency [10] | Potency [5] | Potency [6] | Potency [7] | Potency [8] | Potency [9]

CC(C)=CCCC(C)O (stereo not given)
inactive: outcome [1] | Potency [2] | Potency [3] | activity change, positive = activation [4] 0.538% | Potency [10] | Potency [5] | Potency [6] | Potency [7] | Potency [8] | Potency [9]

— PubChem BioAssay (Tox21)
